# Test results as given in publication PMC12136788.
# Changes are numbered by the printed parent chain. The full ranking holds about 24,000 sequences; the median of “enrichment r” is about 0.99, and the highest 2% start at about 3.7. The sample holds the highest values, similar sequences and a random draw of the others, so the mix is not that of the screen.
# B1: chr12:16048344:16048345:+_ENSG00000023734_ENST00000419869|hu_hu|hu_hu_hu_mus_True|68_98 (ssRNA)
# RNA: GGGAGUUCUACAGUCCGACGAUCAGAUCGUCCAUAAGUUAUAACCAAAAUCUCUCCUUCAGGAAUAUAUUCCAUACUGCUAACAGACAUAUUAAAAUUCAGAGAUUUCACUUCUGUCAUUGUGGCAUGAUCCCAGAGCCGAACCAACAGAGGAUUGAGCAUCA
# B2: chr14:76904501:76904502:+_ENSMUSG00000022010_ENSMUST00000022587|mus_mus|FALSE|FALSE (ssRNA)
# RNA: GGGAGUUCUACAGUCCGACGAUCUCCAUCGCCACUGGUCUACACCAUUGGGAUUUCAUGCAAUUGCAGCCAAAUUAAAAAAACAGCCCCGUGGAAAAAAAAGAGAGAGGGCGGGAGGGAGCAAGCUCCAGCAGCCUGGUUCAACAACAGAGGAUUGAGCAUCA
# B3: chr3:9848215:9848216:+_ENSG00000241553_ENST00000287613|perfect_dup|FALSE|FALSE (ssRNA)
# RNA: GGGAGUUCUACAGUCCGACGAUCCAAUAACGUAUAAUCACUGGGACCAGUCACAGCCACUGGAGGUGGAGGUUUAAAAAAAAAAAAAAAAAAAAAGACAAAAAGGUUACAGUAUCCUACAAGCACAGAGUUUAAGUUUCAAGACAACAGAGGAUUGAGCAUCA
# B4: chr3:9848215:9848216:+_ENSG00000241553_ENST00000287613|perfect_dup|FALSE|FALSE (ssRNA)
# RNA: GGGAGUUCUACAGUCCGACGAUCAUCACUGGGGCCAGUCACAGCCACUGGAGCUGGAGGUUGGUUUUUUUGUUUGUUUAAAAAAAAAAAAAAAAAGACAAAAAGGUUACAGUCUUCUACAAGCACAGAGUUUAGGUUUCAAGACAACAGAGGAUUGAGCAUCA
# B5: 25243085_25243205_1728_CDS_ENSMUSG00000059669_ENSMUST00000075954|mouse|control|control (ssRNA)
# RNA: GGGAGUUCUACAGUCCGACGAUCUCCUGAGCUCUUUUUUGAUUCGUUGUAUUUUUUUUCAAAAAGUUUCUUUUCAAGUAAGCUCACUUCUUCAUGGAGAGCAGAGGUCUUUAUUCUCAGUAAGAAGGAGAAGAUGUUUAGUAUCAACAGAGGAUUGAGCAUCA
# B6: chr3:176740097:176740098:-_ENSG00000177565_ENST00000430069|hu_mus|hu_hu_hu_mus_True|78_78 (ssRNA)
# RNA: GGGAGUUCUACAGUCCGACGAUCUGUUUUGUAUACCACAAAAGGAGGCACUUUCAGUAUCUGUAAAAGGUGUUUAGUCCUAAAACAUACUCACCUAGAGGAUAACUCAGGAAAACAAUCUGUUACACUCUAAGACCUACUCCACAACAGAGGAUUGAGCAUCA
# B7: 122244776_122244896_1956_3pUTR_ENSMUSG00000039735_ENSMUST00000162409|mouse|control|control (ssRNA)
# RNA: GGGAGUUCUACAGUCCGACGAUCGAAAAAGCACACAUCCUUUACACACACUUAGGCAGGACAGAAAGCAAAAGGCAUCGAUUAAGCUUCCACACCAGCAUCACUUGAACAGUAAGGCGUCAAAGAGUUUCUGGUGGCAGUAUUCAACAGAGGAUUGAGCAUCA
# B8: chr8:59488481:59488482:+_ENSG00000137575_ENST00000447182|hu_mus|motif|central (ssRNA)
# RNA: GGGAGUUCUACAGUCCGACGAUCUCCAGCAUCGUUACCUGUCACAGGUGCUACCAUAUAGUUCACACUGGAUGGUCUUGCGGCCAACCCUUGUGCUGGUGCUCCAGAGACCAUGGGCAUGCUCUCACAUAUUUCAGCUUCAUUCAACAGAGGAUUGAGCAUCA
# B9: chr11:77340908:77340909:-_ENSG00000074201_ENST00000525064|hu_hu|hu_hu_hu_mus_True|8_108 (ssRNA)
# RNA: GGGAGUUCUACAGUCCGACGAUCGUUUCGGUCCCUGGACACCGCAUGUAAACUAAUGGUGGGGUAUUCCAGUGAGAAUCCUAAUCCCGAACCAUCUAACCAGGACAGGCGGCUCUCCGCGAUGUAAAGGGUACCAGUGCCGAGCAACAGAGGAUUGAGCAUCA
# B10: chr3:119217614:119217615:+_ENSG00000113845_ENST00000264244|hu_hu|FALSE|FALSE (ssRNA)
# RNA: GGGAGUUCUACAGUCCGACGAUCCUCUACAGAGAAAGCUCCGCGGUGCCGGUGGCGGCACCUCCAUGGCCUUCUCUCGACCUACGGACAAACUUGAGCGCUCAGGACUUCAAGUCCUCGCGGACGUGCCGCGGGAGAGCGUAACAACAGAGGAUUGAGCAUCA
# B11: 60766971_60767091_3885_CDS_ENSG00000011028_ENST00000303375|human|control|control (ssRNA)
# RNA: GGGAGUUCUACAGUCCGACGAUCCGUGCGCAGCCCUCGGGCAGCCUGCGUGAGGAAGGCCUGGGUGUAGGGGUCGGGCACGUAGGCCAGGCUGGCAUUGCGGCUCUCACACAGCAGGAGGGCAUCGUGCCAGCGCAGCGGCUUCAACAGAGGAUUGAGCAUCA
# B12: chr12:55960871:55960872:-_ENSMUSG00000062929_ENSMUST00000078124|mus_mus|motif|central (ssRNA)
# RNA: GGGAGUUCUACAGUCCGACGAUCUACUAAGCUUUAAGACUGCUAUACGAUUUUUUUUUCCCAAUUCAUUUUGGAAAAGCGGUGAAGGAACUGUGGCUGAGACAAACAUUCCUAAACAUCACAAUCAUCAUUAACCUUCGAAUGCAACAGAGGAUUGAGCAUCA
# B13: chr22:38881817:38881818:-_ENSG00000100201_ENST00000396821|hu_hu|motif|central (ssRNA)
# RNA: GGGAGUUCUACAGUCCGACGAUCUUAUUCCAGACUGGAUCAUUUUGGUGGGCAGAAGAAACCUGGCAGUGAAUUCGGACGGAUCUGCAUGAAAAGACAAAUCACGAUGGUUGGGGGGAAAAAUUAAAAAAAAAAAAAGAAAAACAACAGAGGAUUGAGCAUCA
# B14: chr12:39763582:39763583:-_ENSG00000139116_ENST00000544797|hu_hu|FALSE|FALSE (ssRNA)
# RNA: GGGAGUUCUACAGUCCGACGAUCCUCUAAGAAUUGGGCAUUCACUUUAAAAUCUGGAGCAGGAAGCCCAUUUUUAAUUGCUAUGUGUUUUUUUUCUUCAAUACUCUUAAAAAGGUGUUUAACAGCUCGAGAAAUAAUACCCAGCAACAGAGGAUUGAGCAUCA
# B15: 36507729_36507849_895_3pUTR_ENSMUSG00000043671_ENSMUST00000051377|mouse|control|control (ssRNA)
# RNA: GGGAGUUCUACAGUCCGACGAUCGAAAGAGGCUGUAAAUUUGGUCUCAGGAAGUAGGUAAUUGCUGCAAUCUGAAUUGCAAAAAAAGGCAGAGCCCAGUUCUCCCUCAGCGGGAUGGUAAACUCGACUCUUGUGGUGUCUAUUCAACAGAGGAUUGAGCAUCA
# B16: chr22:38881817:38881818:-_ENSG00000100201_ENST00000396821|hu_hu|FALSE|FALSE (ssRNA)
# RNA: B13 RNA with G76U, G77A, G80U, G81A
# B17: chr17:26793470:26793471:+_ENSMUSG00000001576_ENSMUST00000167662|mus_mus|FALSE|FALSE (ssRNA)
# RNA: GGGAGUUCUACAGUCCGACGAUCAUUGGAAUCAGAGGAAAAAUUACAAAUGGCAGAGAAUCCAGCUACCCAUAAGAGACUAUUUAAGAAAAACAAAACCAAAACCAAACAAAAACAAAAAACCCCAAAACUUCCUACUGCAGGCAACAGAGGAUUGAGCAUCA
# B18: 193603509_193603629_2668_3pUTR_ENSMUSG00000026623_ENSMUST00000110855|mouse|control|control (ssRNA)
# RNA: GGGAGUUCUACAGUCCGACGAUCUAAAUCACAUGAACAAAAGGACAAAUCUUUCAAAAGGUUUCUACGAUGAACAGAAACUUGCUUGGCUUUGCCCUCUUAGAAGACGACUGGAAGAGACUGGGAAGUGUUUUUGAGCUGCUGCAACAGAGGAUUGAGCAUCA
# B19: 87419285_87419405_2552_3pUTR_ENSMUSG00000028496_ENSMUST00000078090|mouse|control|control (ssRNA)
# RNA: GGGAGUUCUACAGUCCGACGAUCGAAAAUCAAGGUGGCUAUUUGGUCCCCCCAGUUGGUAACUAUGUCCUGGAACUGGGAAAACAAAGAUGGAAACCAUAGACUGCAACAAGUUAAAGGACCUGGGAAGAGUUGGUGGAAAGUCAACAGAGGAUUGAGCAUCA
# B20: chr1:66459500:66459501:+_ENSMUSG00000015222_ENSMUST00000114013|mus_hu|motif|central (ssRNA)
# RNA: GGGAGUUCUACAGUCCGACGAUCUAAAAAGGCAGGGGCAAAGGGCGAUGUUUCUGUAACUAUUUCAUUCUUCAUGACAUCGGAAGGAAGAGUGAAGCUUCCCCCUUGAAAGGGACUUGGCAUGGGAGAAUCAAACUGUUUCCCCAACAGAGGAUUGAGCAUCA
# B21: chr16:45711415:45711416:-_ENSMUSG00000022658_ENSMUST00000096057|mus_hu|FALSE|FALSE (ssRNA)
# RNA: GGGAGUUCUACAGUCCGACGAUCUUAUUAGGUGCAUUCUAUAAGUUGAAGAGGAGAAUUUUUGGCAAAUAAAUAAAUAAAUAAAUAAAUAAUCAAACAGAGACUCUGGGGCCCGAGGAGCUCAGGAAAACGGAAGCGGAGUCUCAACAGAGGAUUGAGCAUCA
# B22: chr14:89338683:89338684:+_ENSG00000165533_ENST00000346301|hu_hu|hu_hu_hu_mus_False|58_68 (ssRNA)
# RNA: GGGAGUUCUACAGUCCGACGAUCGUGGUUGUUGUGGACCAGGGCCAGCCUGAAGCAUUGGUGGGCCAAAUUUGUAUCUCCUAUUCCCACAGCUAUGUGCCCCAGGUUGUACCAGACAUCAGCUGCCUCUUCUUCAUUUUCAGCCAACAGAGGAUUGAGCAUCA
# Target: T1, UNK ZnF1-3 (human, UniProt Q9C0B0 31-174)
# T1 sequence: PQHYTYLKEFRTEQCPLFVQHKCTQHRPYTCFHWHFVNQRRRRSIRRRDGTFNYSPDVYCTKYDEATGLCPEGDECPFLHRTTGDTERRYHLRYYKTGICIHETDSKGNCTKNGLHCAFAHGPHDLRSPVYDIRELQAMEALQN
# Test: nsRBNS (natural sequence RNA bind-n-seq); RBNS binding buffer (assumed for nsRBNS): 25 mM Tris pH 7.5, 150 mM KCl, 3 mM MgCl2, 0.01% Triton X-100, 500 ug/ml BSA, 20 U/ml SUPERase-In, 4 C; UNK is unkempt and MSI1 is Musashi-1; names of the RNAs are library labels; protein concentration not given here; high values mean tight binding
row,Binder,binding signal [enrichment R]
1,B1,1.19
2,B2,2.68
3,B3,9.16
4,B4,9.16
5,B5,0.743
6,B6,0.869
7,B7,1.73
8,B8,0.558
9,B9,1.38
10,B10,0.297
11,B11,0.311
12,B12,0.982
13,B13,13.5
14,B14,2.47
15,B15,0.793
16,B16,11.1
17,B17,3.74
18,B18,1.27
19,B19,1.56
20,B20,0.819
21,B21,13.2
22,B22,0.84
